The whole screen tested about 5,500 compounds, of which about 2,000 (36%) were called active. Not shown: some 18% with an inconclusive outcome. Rule as the data show it: active = normalized growth mostly below about 0.91 (no sharp cut-off); inconclusive = no clear call, values can overlap the other calls; inactive = mostly above about 0.92. The list shows a part of the results.
Experiment: chemical genetic growth profiling, strain panel (AID 1159580);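 also: tested at 20 µM; growth read once vehicle control cultures reached saturation at 30 °C; 1 = growth at the plate median or of vehicle wells; lower values mean less growth of the strain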
Conditions: growth OD

Measured: normalized growth

CC(=O)O[C@H]1CC[C@@]2(C)C(=CC(=O)C3C4CCC(C(C)CCCC(C)C)[C@@]4(C)CCC32)C1 (stereo not given in full)
inactive: S. cerevisiae deletion strains, locus YAL013W, strain DEP1, stronger effect = lower value 1.01 | S. cerevisiae deletion strains, locus YAL021C, strain ccr4, stronger effect = lower value 0.992 | S. cerevisiae deletion strains, locus YAL026C, strain drs2, stronger effect = lower value 1.02 | S. cerevisiae deletion strains, locus YAL030W, strain snc1, stronger effect = lower value 0.992 | S. cerevisiae deletion strains, locus YBL061C, strain skt5, stronger effect = lower value 0.988 | S. cerevisiae deletion strains, locus YBR009C, strain hhf1, stronger effect = lower value 1.01 | S. cerevisiae deletion strains, locus YBR021W, strain FUR4, stronger effect = lower value 0.999 | S. cerevisiae deletion strains, locus YBR023C, strain chs3, stronger effect = lower value 0.985 | S. cerevisiae deletion strains, locus YBR171W, strain sec66, stronger effect = lower value 0.996 | S. cerevisiae deletion strains, locus YBR229C, strain ROT2, stronger effect = lower value 1 | S. cerevisiae deletion strains, locus YBR231C, strain swc5, stronger effect = lower value 1.02 | S. cerevisiae deletion strains, locus YBR279W, strain paf1, stronger effect = lower value 0.996 | S. cerevisiae deletion strains, locus YCL011C, strain gbp2, stronger effect = lower value 0.994 | S. cerevisiae deletion strains, locus YCL016C, strain dcc1, stronger effect = lower value 0.99 | S. cerevisiae deletion strains, locus YCL029C, strain bik1, stronger effect = lower value 0.986 | S. cerevisiae deletion strains, locus YCL061C, strain MRC1, stronger effect = lower value 1 | S. cerevisiae deletion strains, locus YCL069W, strain vba3, stronger effect = lower value 0.997 | S. cerevisiae deletion strains, locus YCR088W, strain abp1, stronger effect = lower value 0.995 | S. cerevisiae deletion strains, locus YDL005C, strain med2, stronger effect = lower value 0.971 | S. cerevisiae deletion strains, locus YDL035C, strain GPR1, stronger effect = lower value 1.02 | S. cerevisiae deletion strains, locus YDL040C, strain nat1, stronger effect = lower value 0.991 | S. cerevisiae deletion strains, locus YDL074C, strain BRE1, stronger effect = lower value 1.04 | S. cerevisiae deletion strains, locus YDL101C, strain DUN1, stronger effect = lower value 1 | S. cerevisiae deletion strains, locus YDL185W, strain tfp1, stronger effect = lower value 1.02 | S. cerevisiae deletion strains, locus YDL192W, strain arf1, stronger effect = lower value 1 | S. cerevisiae deletion strains, locus YDR001C, strain nth1, stronger effect = lower value 0.99 | S. cerevisiae deletion strains, locus YDR069C, strain doa4, stronger effect = lower value 0.992 | S. cerevisiae deletion strains, locus YDR101C, strain arx1, stronger effect = lower value 1 | S. cerevisiae deletion strains, locus YDR137W, strain rgp1, stronger effect = lower value 1.01 | S. cerevisiae deletion strains, locus YDR150W, strain NUM1, stronger effect = lower value 0.998 | S. cerevisiae deletion strains, locus YDR159W, strain sac3, stronger effect = lower value 1.01 | S. cerevisiae deletion strains, locus YDR162C, strain NBP2, stronger effect = lower value 1.01 | S. cerevisiae deletion strains, locus YDR195W, strain ref2 0.977 | S. cerevisiae deletion strains, locus YDR297W, strain sur2, stronger effect = lower value 0.995 | S. cerevisiae deletion strains, locus YDR318W, strain mcm21, stronger effect = lower value 0.978 | S. cerevisiae deletion strains, locus YDR334W, strain swr1, stronger effect = lower value 0.994 | S. cerevisiae deletion strains, locus YDR335W, strain msn5, stronger effect = lower value 0.993 | S. cerevisiae deletion strains, locus YDR388W, stronger effect = lower value 0.979 | S. cerevisiae deletion strains, locus YDR392W, strain spt3, stronger effect = lower value 0.944 | S. cerevisiae deletion strains, locus YDR502C, strain sam2, stronger effect = lower value 1 | S. cerevisiae deletion strains, locus YEL003W, strain gim4, stronger effect = lower value 1.01 | S. cerevisiae deletion strains, locus YEL037C, strain rad23, stronger effect = lower value 0.994 | S. cerevisiae deletion strains, locus YEL061C, strain CIN8 (second series), stronger effect = lower value 0.995 | S. cerevisiae deletion strains, locus YEL061C, strain CIN8, stronger effect = lower value 1 | S. cerevisiae deletion strains, locus YER015W, strain faa2, stronger effect = lower value 0.996 | S. cerevisiae deletion strains, locus YER016W, strain bim1, stronger effect = lower value 0.989 | S. cerevisiae deletion strains, locus YER110C, stronger effect = lower value 0.982 | S. cerevisiae deletion strains, locus YER111C, strain swi4, stronger effect = lower value 0.999 | S. cerevisiae deletion strains, locus YER155C, strain BEM2 (second series), stronger effect = lower value 1.01 | S. cerevisiae deletion strains, locus YER155C, strain BEM2, stronger effect = lower value 1.01 | S. cerevisiae deletion strains, locus YER167W, strain BCK2, stronger effect = lower value 1.01 | S. cerevisiae deletion strains, locus YFR010W, strain ubp6, stronger effect = lower value 1.01 | S. cerevisiae deletion strains, locus YGL078C, strain dbp3, stronger effect = lower value 1.02 | S. cerevisiae deletion strains, locus YGL086W, strain mad1, stronger effect = lower value 1.01 | S. cerevisiae deletion strains, locus YGL167C, strain pmr1, stronger effect = lower value 0.993 | S. cerevisiae deletion strains, locus YGL173C, strain kem1, stronger effect = lower value 0.978 | S. cerevisiae deletion strains, locus YGL227W, strain vid30, stronger effect = lower value 0.984 | S. cerevisiae deletion strains, locus YGL240W, strain doc1, stronger effect = lower value 1.01 | S. cerevisiae deletion strains, locus YGL248W, strain PDE1, stronger effect = lower value 0.987 | S. cerevisiae deletion strains, locus YGL253W, strain hxk2, stronger effect = lower value 0.993 | S. cerevisiae deletion strains, locus YGR135W, strain pre9, stronger effect = lower value 0.984 | S. cerevisiae deletion strains, locus YGR252W, strain gcn5, stronger effect = lower value 1.07 | S. cerevisiae deletion strains, locus YHR013C, strain ard1, stronger effect = lower value 0.994 | S. cerevisiae deletion strains, locus YHR027C, strain rpn1, stronger effect = lower value 0.994 | S. cerevisiae deletion strains, locus YHR030C, strain SLT2, stronger effect = lower value 1 | S. cerevisiae deletion strains, locus YHR079C, strain IRE1 (second series), stronger effect = lower value 0.991 | S. cerevisiae deletion strains, locus YHR094C, strain hxt1, stronger effect = lower value 0.975 | S. cerevisiae deletion strains, locus YHR129C, strain ARP1, stronger effect = lower value 0.999 | S. cerevisiae deletion strains, locus YHR142W, strain chs7, stronger effect = lower value 0.979 | S. cerevisiae deletion strains, locus YHR200W, strain rpn10, stronger effect = lower value 0.985 | S. cerevisiae deletion strains, locus YIL066C, strain RNR3, stronger effect = lower value 1 | S. cerevisiae deletion strains, locus YIL073C, strain SPO22, stronger effect = lower value 1.03 | S. cerevisiae deletion strains, locus YIL125W, strain kgd1, stronger effect = lower value 1.01 | S. cerevisiae deletion strains, locus YIR030C, strain dcg1, stronger effect = lower value 0.989 | S. cerevisiae deletion strains, locus YJL092W, strain hpr5, stronger effect = lower value 0.99 | S. cerevisiae deletion strains, locus YJL095W, strain BCK1 (second series), stronger effect = lower value 0.982 | S. cerevisiae deletion strains, locus YJL095W, strain BCK1, stronger effect = lower value 1.01 | S. cerevisiae deletion strains, locus YJL115W, strain asf1, stronger effect = lower value 0.981 | S. cerevisiae deletion strains, locus YJL129C, strain trk1, stronger effect = lower value 0.989 | S. cerevisiae deletion strains, locus YJL134W, strain LCB3, stronger effect = lower value 1.01 | S. cerevisiae deletion strains, locus YJL154C, strain vps35, stronger effect = lower value 0.999 | S. cerevisiae deletion strains, locus YJL164C, strain tpk1, stronger effect = lower value 1 | S. cerevisiae deletion strains, locus YJL166W, strain qcr8, stronger effect = lower value 0.998 | S. cerevisiae deletion strains, locus YJL168C, strain set2, stronger effect = lower value 0.976 | S. cerevisiae deletion strains, locus YJL187C, strain SWE1 (second series), stronger effect = lower value 1.01 | S. cerevisiae deletion strains, locus YJL187C, strain SWE1, stronger effect = lower value 0.991 | S. cerevisiae deletion strains, locus YJR043C, strain POL32, stronger effect = lower value 1.01 | S. cerevisiae deletion strains, locus YJR075W, strain HOC1, stronger effect = lower value 1 | S. cerevisiae deletion strains, locus YKL009W, strain mrt4, stronger effect = lower value 1.04 | S. cerevisiae deletion strains, locus YKL068W, stronger effect = lower value 1 | S. cerevisiae deletion strains, locus YKL085W, strain MDH1 (second series), stronger effect = lower value 1 | S. cerevisiae deletion strains, locus YKL085W, strain MDH1, stronger effect = lower value 1 | S. cerevisiae deletion strains, locus YKL160W, strain elf1, stronger effect = lower value 0.996 | S. cerevisiae deletion strains, locus YKR001C, strain vps1, stronger effect = lower value 1.03 | S. cerevisiae deletion strains, locus YKR026C, strain gcn3, stronger effect = lower value 0.994 | S. cerevisiae deletion strains, locus YKR091W, strain srl3, stronger effect = lower value 0.994 | S. cerevisiae deletion strains, locus YLL001W, strain dnm1, stronger effect = lower value 0.984 | S. cerevisiae deletion strains, locus YLL026W, stronger effect = lower value 1 | S. cerevisiae deletion strains, locus YLL041C, strain sdh2, stronger effect = lower value 0.993 | S. cerevisiae deletion strains, locus YLR027C, strain aat2, stronger effect = lower value 1 | S. cerevisiae deletion strains, locus YLR039C, strain RIC1, stronger effect = lower value 1.03 | S. cerevisiae deletion strains, locus YLR058C, strain SHM2, stronger effect = lower value 0.999 | S. cerevisiae deletion strains, locus YLR102C, strain apc9, stronger effect = lower value 0.975 | S. cerevisiae deletion strains, locus YLR221C, strain rsa3, stronger effect = lower value 0.983 | S. cerevisiae deletion strains, locus YLR258W, strain gsy2, stronger effect = lower value 1.01 | S. cerevisiae deletion strains, locus YLR262C, strain YPT6 (second series), stronger effect = lower value 0.996 | S. cerevisiae deletion strains, locus YLR262C, strain YPT6, stronger effect = lower value 1.02 | S. cerevisiae deletion strains, locus YLR268W, strain sec22, stronger effect = lower value 1.02 | S. cerevisiae deletion strains, locus YLR320W, strain mms22, stronger effect = lower value 0.991 | S. cerevisiae deletion strains, locus YLR330W, strain CHS5, stronger effect = lower value 1 | S. cerevisiae deletion strains, locus YLR342W, strain FKS1 (second series), stronger effect = lower value 1.03 | S. cerevisiae deletion strains, locus YLR342W, strain FKS1, stronger effect = lower value 0.993 | S. cerevisiae deletion strains, locus YLR357W, strain rsc2, stronger effect = lower value 0.983 | S. cerevisiae deletion strains, locus YLR370C, strain arc18, stronger effect = lower value 0.994 | S. cerevisiae deletion strains, locus YLR371W, strain rom2, stronger effect = lower value 0.977 | S. cerevisiae deletion strains, locus YLR384C, strain iki3, stronger effect = lower value 0.971 | S. cerevisiae deletion strains, locus YLR418C, strain cdc73, stronger effect = lower value 1.02 | S. cerevisiae deletion strains, locus YML016C, strain PPZ1, stronger effect = lower value 1 | S. cerevisiae deletion strains, locus YML032C, strain rad52, stronger effect = lower value 0.985 | S. cerevisiae deletion strains, locus YML120C, strain ndi1, stronger effect = lower value 0.997 | S. cerevisiae deletion strains, locus YML124C, strain tub3, stronger effect = lower value 0.988 | S. cerevisiae deletion strains, locus YMR058W, strain fet3, stronger effect = lower value 1 | S. cerevisiae deletion strains, locus YMR078C, strain ctf18, stronger effect = lower value 0.988 | S. cerevisiae deletion strains, locus YMR125W, strain sto1, stronger effect = lower value 0.997 | S. cerevisiae deletion strains, locus YMR129W, stronger effect = lower value 0.989 | S. cerevisiae deletion strains, locus YMR205C, strain PFK2, stronger effect = lower value 0.993 | S. cerevisiae deletion strains, locus YMR223W, strain ubp8, stronger effect = lower value 0.983 | S. cerevisiae deletion strains, locus YMR231W, strain pep5, stronger effect = lower value 1 | S. cerevisiae deletion strains, locus YMR307W, strain GAS1, stronger effect = lower value 1.07 | S. cerevisiae deletion strains, locus YNL067W, strain RPL9B, stronger effect = lower value 1.01 | S. cerevisiae deletion strains, locus YNL071W, strain lat1, stronger effect = lower value 0.994 | S. cerevisiae deletion strains, locus YNL128W, strain TEP1, stronger effect = lower value 1.04 | S. cerevisiae deletion strains, locus YNL209W, strain ssb2, stronger effect = lower value 0.997 | S. cerevisiae deletion strains, locus YNL233W, strain BNI4, stronger effect = lower value 1.01 | S. cerevisiae deletion strains, locus YNL248C, strain rpa49, stronger effect = lower value 1.01 | S. cerevisiae deletion strains, locus YNL250W, strain rad50, stronger effect = lower value 1 | S. cerevisiae deletion strains, locus YNL271C, strain bni1, stronger effect = lower value 1.01 | S. cerevisiae deletion strains, locus YNL298W, strain CLA4, stronger effect = lower value 1.01 | S. cerevisiae deletion strains, locus YNL307C, strain MCK1, stronger effect = lower value 0.985 | S. cerevisiae deletion strains, locus YNL322C, strain KRE1 (second series), stronger effect = lower value 0.983 | S. cerevisiae deletion strains, locus YNR049C, strain mso1, stronger effect = lower value 0.993 | S. cerevisiae deletion strains, locus YNR052C, strain pop2, stronger effect = lower value 0.975 | S. cerevisiae deletion strains, locus YOL006C, strain TOP1, stronger effect = lower value 1.05 | S. cerevisiae deletion strains, locus YOL012C, strain htz1 0.955 | S. cerevisiae deletion strains, locus YOL147C, strain pex11, stronger effect = lower value 0.982 | S. cerevisiae deletion strains, locus YOR001W, strain rrp6, stronger effect = lower value 1.01 | S. cerevisiae deletion strains, locus YOR061W, strain CKA2, stronger effect = lower value 1.01 | S. cerevisiae deletion strains, locus YOR069W, strain VPS5, stronger effect = lower value 1.01 | S. cerevisiae deletion strains, locus YOR070C, strain gyp1, stronger effect = lower value 0.987 | S. cerevisiae deletion strains, locus YOR080W, strain dia2, stronger effect = lower value 0.996 | S. cerevisiae deletion strains, locus YOR083W, strain WHI5, stronger effect = lower value 0.98 | S. cerevisiae deletion strains, locus YOR106W, strain vam3, stronger effect = lower value 1.01 | S. cerevisiae deletion strains, locus YOR136W, strain idh2, stronger effect = lower value 0.995 | S. cerevisiae deletion strains, locus YOR144C, strain elg1, stronger effect = lower value 0.99 | S. cerevisiae deletion strains, locus YOR184W, strain ser1, stronger effect = lower value 0.998 | S. cerevisiae deletion strains, locus YOR265W, strain rbl2, stronger effect = lower value 1 | S. cerevisiae deletion strains, locus YOR270C, strain vph1, stronger effect = lower value 0.968 | S. cerevisiae deletion strains, locus YOR290C, strain snf2, stronger effect = lower value 0.974 | S. cerevisiae deletion strains, locus YOR316C, strain cot1, stronger effect = lower value 0.977 | S. cerevisiae deletion strains, locus YPL051W, strain arl3, stronger effect = lower value 1 | S. cerevisiae deletion strains, locus YPL078C, strain atp4, stronger effect = lower value 0.995 | S. cerevisiae deletion strains, locus YPL106C, strain sse1, stronger effect = lower value 0.978 | S. cerevisiae deletion strains, locus YPL240C, strain hsp82, stronger effect = lower value 0.993 | S. cerevisiae deletion strains, locus YPL241C, strain CIN2, stronger effect = lower value 1 | S. cerevisiae deletion strains, locus YPR119W, strain clb2, stronger effect = lower value 0.982 | S. cerevisiae deletion strains, locus YPR141C, strain kar3, stronger effect = lower value 0.993 | S. cerevisiae deletion strains, locus YPR163C, strain tif3, stronger effect = lower value 0.981 | S. cerevisiae deletion strains, locus YPR167C, strain met16, stronger effect = lower value 0.984 | S. cerevisiae deletion strains, strain wtn01, stronger effect = lower value 1.05 | S. cerevisiae strains, strain wild type, stronger effect = lower value 1.01

Reference: PubChem BioAssay AID1159580 (chemical genetic matrix, 2015)
